The list is not random: actives were taken first. Their share in the collection is about 1%.
L3MBTL1 inh-1 = qHTS Assay for the Inhibitors of L3MBTL1; Lethal(3)malignant brain tumor-like protein 1 (Homo sapiens), Q9Y468; AlphaScreen L3MBTL1–H3K9me1 peptide binding; Potency, µM (series often up to 57.1 µM), for inactives: top-dose activity, negative = inhibition, actives largely listed as inhibitors; 230,000 compounds, 0.66% hits; AID 485360, 2010; further: on the % scale 0 is the no-effect control and ±100 the full control effect; nearly all actives have a fitted effect of over 60% in size
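L3MBTL1 (50 nM) pre-complexed 30 min with biotinylated H3(1-15)K9me1 peptide (75 nM), then compounds added for 30 min at room temperature; AlphaScreen streptavidin donor/nickel chelate acceptor beads (10 ug/mL final) read after 30 min dark incubation.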
WRN helicase inh = qHTS for Inhibitors of WRN Helicase; Bifunctional 3'-5' exonuclease/ATP-dependent helicase WRN (Homo sapiens), Q14191; WRN helicase unwinding, fluorescent forked duplex, kinetic; Potency, µM (highest dose often 114 µM), for inactives: at the highest dose activity change, negative = inhibition, hits mostly inhibitors; 360,000 compounds, 0.46% hits; AID 651768, 2012; further: on the % scale 0 is the no-effect control and ±100 the full control effect; nearly all actives have a fitted effect of over 55% in size
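Screening of the MLSMR collection measured strand separation of a quenched forked DNA duplex (100 nM) by 20 nM WRN with 2 mM ATP, all final. Compounds were preincubated with enzyme 15 min at room temperature.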
BLM inh-1 = qHTS Assay for Inhibitors of Bloom's syndrome helicase (BLM) | RecQ-like DNA helicase BLM (Homo sapiens), P54132 | recombinant BLM DNA unwinding, fluorescence dequenching | 350,000 compounds, 0.2% hits | Potency, µM (highest dose often 56.1 µM), for the others: at the highest dose activity change, negative = inhibition, most hits filed as inhibitors;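 further: plate controls were vehicle for no effect and no enzyme for full effect; nearly all actives have a fitted effect of over 35% in size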
FEN1 inh-1 = qHTS Assay for the Inhibitors of Human Flap endonuclease 1 (FEN1) | Recombinant FEN1 flap cleavage, fluorescence, 15 min | P39748 | Potency, µM (top dose mostly 114 µM), for inactives: top-dose activity change, negative = inhibition, most hits filed as inhibitors | 390,000 compounds, 0.35% hits; further: on the % scale 0 is the no-effect control and ±100 the full control effect; nearly all actives have a fitted effect of over 65% in size
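Recombinant FEN1 (10 nM) was preincubated with pin-transferred compounds for 15 min at room temperature, then flap DNA substrate (50 nM final) was added. Plates were read at 0 and 15 min, and normalized concentration–response data were fitted to a four-parameter Hill equation.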
APEX1 inh = qHTS Assay for Inhibitors of the Human Apurinic/apyrimidinic Endonuclease 1 (APE1); 350,000 compounds, 0.35% hits; recombinant APE1, TAMRA/BHQ-2 abasic DNA cleavage fluorescence; Potency, µM (top dose mostly 65.8 µM), without a hit: at the highest dose activity change, negative = inhibition, hits mostly inhibitors;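 further: plate controls were vehicle for no effect and reference inhibitor for full effect; nearly all actives have a fitted effect of over 55% in size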
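Compound pre-exposure to 0.75 nM APE1, 15 min at ambient temperature. Reaction initiated with 50 nM TAMRA/BHQ-2 THF substrate, read immediately in kinetic mode, 525 nm excitation, 598 nm emission.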
RECQ1 inh-1 = qHTS Assay for Inhibitors of RecQ-Like Dna Helicase 1 (RECQ1). ATP-dependent DNA helicase Q1 (Homo sapiens), P46063. RECQ1 DNA unwinding, red fluorescence kinetic read. Potency, µM (top dose mostly 57.3 µM), for the others: at the highest dose activity, negative = inhibition, hits mostly inhibitors. 240,000 compounds, 0.54% hits. AID 2549, 2010;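 further: plate controls were vehicle for no effect and no enzyme for full effect; nearly all actives have a fitted effect of over 30% in size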
Target sequence (P46063 whole entry, looked up): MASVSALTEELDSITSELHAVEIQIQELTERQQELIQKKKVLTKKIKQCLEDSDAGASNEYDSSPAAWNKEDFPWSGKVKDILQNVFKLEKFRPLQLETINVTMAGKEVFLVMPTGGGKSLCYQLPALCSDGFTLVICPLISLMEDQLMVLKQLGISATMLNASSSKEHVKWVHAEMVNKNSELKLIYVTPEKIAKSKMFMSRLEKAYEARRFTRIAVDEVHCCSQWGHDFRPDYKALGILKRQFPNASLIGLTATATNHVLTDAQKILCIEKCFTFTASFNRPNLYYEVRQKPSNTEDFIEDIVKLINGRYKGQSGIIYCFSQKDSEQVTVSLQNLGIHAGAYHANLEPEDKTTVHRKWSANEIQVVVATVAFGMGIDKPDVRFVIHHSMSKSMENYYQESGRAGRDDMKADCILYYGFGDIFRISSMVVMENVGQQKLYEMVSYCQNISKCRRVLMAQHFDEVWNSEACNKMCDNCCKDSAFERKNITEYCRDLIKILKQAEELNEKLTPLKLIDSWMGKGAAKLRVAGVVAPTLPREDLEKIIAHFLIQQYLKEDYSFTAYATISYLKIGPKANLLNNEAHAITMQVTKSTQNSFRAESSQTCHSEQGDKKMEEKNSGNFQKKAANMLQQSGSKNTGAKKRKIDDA
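RECQ1T1 50 nM; forked duplex (20 bp + 30-nt ss tails) 200 nM, ATP 2 mM final; pH 8.0, 2 mM MgCl2, 2.5 ug/ml poly(dI-dC); 15 min compound preincubation; discontinuous kinetic read over 2 h at RT.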
BLM inh-2 = qHTS Confirmation Assay for Inhibitors of Bloom's syndrome helicase (BLM). shares compounds with BLM inh-1. BLM DNA unwinding, fluorescence quenching, biochemical. Potency, µM, without a hit: max response, negative = inhibition, most hits filed as inhibitors. 220 compounds, 40% hits. AID 2585, 2010;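 further: strand separation dequenches TAMRA so unwinding raises red fluorescence; series mostly up to about 69 µM; on the % scale 0 is the no-effect control and ±100 the full control effect; nearly all actives have a fitted effect of over 45% in size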
RECQ1 inh conf = Confirmation qHTS Assay for Inhibitors of RecQ-Like Dna Helicase 1 (RECQ1); shares compounds with RECQ1 inh-1; RECQ1 helicase DNA unwinding, fluorescence; Potency, µM (highest dose often 229 µM), without a hit: top-dose activity change, negative = inhibition, usual class: inhibitors; 610 compounds, 28% hits; AID 2708, 2010; further: on the % scale 0 is the no-effect control and ±100 the full control effect; nearly all actives have a fitted effect of over 45% in size
ADP FP counter = Counterscreen for RECQ1 Inhibitors: ADP Fluorescence Polarization Displacement Assay; shares compounds with RECQ1 inh-1; ADP fluorescence polarization displacement counterscreen; Potency, µM (doses to about 228 µM), for inactives: at the top dose activity change, negative = inhibition, usual class: inhibitors; 530 compounds, 27% hits; AID 2711, 2010; further: on the % scale 0 is the no-effect control and ±100 the full control effect; nearly all actives have a fitted effect of over 45% in size
RECQ1 inh-2 = Confirmation qHTS Assay for Inhibitors of RecQ-Like Dna Helicase 1 (RECQ1) - Round 2 Cherry Picks; shares compounds with RECQ1 inh-1; recombinant RECQ1 DNA unwinding, red fluorescence; Potency, µM (top dose mostly 119 µM), for the others: at the top dose activity, negative = inhibition, hits mostly inhibitors; 1,100 compounds, 15% hits; AID 504841, 2011; further: on the % scale 0 is the no-effect control and ±100 the full control effect; nearly all actives have a fitted effect of over 50% in size
L3MBTL1 inh-2 = qHTS Assay for the Inhibitors of L3MBTL1: Hit Validation. shares compounds with L3MBTL1 inh-1. L3MBTL1 methyl-lysine binding inhibition, biochemical qHTS. Potency, µM, actives largely listed as inhibitors. 500 compounds, 91% hits. AID 540279, 2011; further: nearly all actives have a fitted effect of over 70% in size
L3MBTL1 ctr = qHTS Assay for the Inhibitors of L3MBTL1: Hit Validationin AlphaScreen Counterscreen; 500 tested, under 10 active; shares compounds with L3MBTL1 inh-1; AlphaScreen counterscreen, signal inhibition; Potency, µM (titrated, usually from 57.1 µM), for the others: at the top dose activity change, negative = inhibition, actives largely listed as inhibitors; further: 0% is about no effect
FEN1 inh-2 = qHTS Assay for the Inhibitors of FEN1: Confirmatory Assay for Cherry-picked Compounds; shares compounds with FEN1 inh-1; FEN1 flap cleavage, TAMRA/BHQ2 fluorogenic DNA substrate; Potency, µM, hits mostly inhibitors; 880 compounds, 79% hits; AID 720498, 2013; further: nearly all actives have a fitted effect of over 60% in size
* hit, by the source's call; ? = inconclusive; / = no result given; ! = a repeat was not active; [ ] = remark or other dose. The call rests on the fitted dose curve; in most records, active means well fitted curve in the direction sought with a large enough effect; inconclusive means small, poorly fitted or top-dose-only effect, or another doubt; inactive means no such curve, though single readings can be large; an effect the other way counts as inactive or inconclusive. Potency means the concentration at half of the fitted maximal effect.

SMILES	L3MBTL1 inh-1	WRN helicase inh	BLM inh-1	FEN1 inh-1	APEX1 inh	RECQ1 inh-1	BLM inh-2	RECQ1 inh-2	others
Cc1ccc(C(=O)Nc2nnc(CC(=O)N/N=C/c3ccncc3)s2)cc1	?	-15%[11.6 µM]	-6%	5%	-6%	-1%	/	/
CC(C)(C)n1ncc2c(=O)n(Cc3c(Cl)cccc3Cl)cnc21	/	/	/	-14%	-1%	/	/	/
COc1cccc2c1C(=O)c1c(O)c3c(c(O)c1C2=O)C[C@@](O)(C(=O)CO)C[C@@H]3O[C@H]1C[C@H](N)[C@H](O)[C@H](C)O1	-14%	56µM*	28µM*	-9%	7.1µM*	32µM*!	41µM*	/	RECQ1 inh conf=36µM*
COc1ccc(NC(=O)/C=C/c2ccc(Br)o2)cn1	/	?	-24%	-24%	-5%	-28%	/	/
COc1cc(Cl)c(C)cc1NC(=O)CSc1ncc(S(=O)(=O)c2ccc(C(C)(C)C)cc2)c(=O)[nH]1	/	/	16µM*	?	/	/	23µM*	/	FEN1 inh-2=48*
O=c1[nH]nc(CNc2ccc(O)cc2)c2ccccc12	/	-19%[57.1 µM]	35µM*	-17%	?	14µM*	-3%	-8%	RECQ1 inh conf=15%[114 µM];ADP FP counter=40µM*
CCOc1ccc2[nH]c(=O)c(C(c3nnnn3Cc3ccco3)N3CCN(C)CC3)cc2c1 (stereo not given)	-25%	4%	1.1µM*	1%	?	7.1µM*	3%	4%	RECQ1 inh conf=24%[114 µM];ADP FP counter=45µM*
Cc1ccc(S(=O)(=O)/N=C2/NC(=O)/C(=C\c3ccco3)S2)cc1	-10%	-27%	-5%	4%	-11%	?	/	-20%
Cc1ccccc1N=C/C=C1\N(C)c2ccccc2C1(C)C	/	-1%	5%	3%	?	?	/	-9%
Nc1nnc(-c2ccc3ccccc3c2)o1	/	/	/	/	1%	/	/	/
Cc1ccc(-n2cccc2/C=C2\C(=N)N3N=C(c4ccco4)SC3=NC2=O)cc1	?	?	20µM*	22µM*	10µM*	?	29µM*	?	FEN1 inh-2=43*
O=C(C=Cc1ccc2c(c1)OCO2)OCC=Cc1ccc2c(c1)OCO2	/	8%	/	5%	/	/	/	/
CCc1ccc(-c2nc3c(=O)n(C)c(=O)nc-3n(CC)n2)cc1	/	/	/	3%	/	/	/	/
CCCCN1C=CC(=C2C(=O)c3ccccc3C2=O)C=C1	/	-4%	-1%	1%	4%	?	/	-12%
CN(C)[C@H]1C(=O)C(C(=O)NCN2CCCC2)=C(O)[C@]2(O)C(=O)C3=C(O)c4c(O)cccc4[C@](C)(O)[C@H]3C[C@H]12	/	/	14µM*	/	/	/	20µM*	/
COc1cccc(OC)c1-c1nn2c(-c3cc(-c4ccccc4)n[nH]3)nnc2s1	-29%	40µM*	28µM*	28µM*	?	11µM*	?	/	ADP FP counter=91%[91.9 µM]
CCn1c(NN)nc2sc3c(c2c1=O)CCC3	/	-14%	-16%	-10%	0%	?	/	-11%
COC(=O)c1cc(O)cc(OC)c1Oc1cc(C)cc(O)c1C(=O)O	/	20µM*	8.9µM*	50µM*	0.63µM*	22µM*	/	5µM*	FEN1 inh-2=76*
CCCN(C(=O)c1cc2c(s1)CCC2)c1c(N)n(Cc2ccccc2)c(=O)[nH]c1=O	18µM*	-34%	14µM*	-2%	?	22µM*	?	-11%	RECQ1 inh conf=40µM*;ADP FP counter=17%[91.9 µM];L3MBTL1 inh-2=5.3*;L3MBTL1 ctr=8%
O=C(O)CCCCCN1C(=O)/C(=C\c2cn(-c3ccccc3)nc2-c2cccs2)SC1=S	?	-16%[11.6 µM]	16µM*	-5%	-1%	-9%	32µM*	/	RECQ1 inh conf=2%[69.1 µM]

Screening results: PubChem BioAssay, National Center for Advancing Translational Sciences (NCATS)
